Source: PubChem
Sampled rows, rich in hits. Any-hit rate of the full collection: about 2.2%.
Abeta yeast res: A-beta toxicity reversal in yeast. yeast expressing A-beta42, growth rescue, OD600, 48 h; response scale: 0% DMSO, 100% iron-clioquinol control. Potency, µM (titrated, usually from 46.1 µM), actives largely listed as activators. 0.063% of 410,000 active. AID 1347071; also: nearly all actives have a fitted effect of over 55% in size
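Yeast growth medium received pinned compounds, then yeast cells expressing toxic A-beta were added; plates incubated at 30 C for 48 hr. Growth read as absorbance at 600 nm, normalized to DMSO and equimolar FeCl3 plus clioquinol controls.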
Mito fusion yeast: mitochondrial division inhibition or fusion activation | S. cerevisiae fusion-defective mutant growth rescue, CellTiterGlo 48 h | Potency, µM (doses to about 46.1 µM), for inactives: at the highest dose growth rescue (activation), usual class: activators | 0.23% of 320,000 active; also: % of control where 0% means no effect; nearly all actives have a fitted effect of over 45% in size
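Compounds are tested for their ability to restore growth of mitochondrial fusion-defective yeast strains at non-permissive 37C in YPEG medium over 48 hours. Viability is quantified by luciferase luminescence.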
TDP43 rescue: inhibitors of TDP-43 toxicity in yeast; TDP-43 expressing yeast growth rescue, BacTiter-Glo, 24 h; Potency, µM (top dose mostly 46.1 µM), for inactives: top-dose growth rescue (activation), most hits filed as activators; 1.8% of 410,000 active; AID 652104; also: % of control where 0% means no effect; nearly all actives have a fitted effect of over 50% in size
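Luminescence from BacTiter-Glo reports growth of TDP-43-expressing yeast after 24 hr at 30 deg C with compound. Cells were raffinose-pregrown to mid-log, then seeded in galactose medium at OD600=0.02.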
FUS suppressor: suppressors of FUS proteinopathy in yeast; Potency, µM (series often up to 76.6 µM), usual class: activators; S. cerevisiae FUS-expressing, growth rescue, OD600, 24 h; 0.24% of 390,000 active;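 also: plate controls were DMSO vehicle for no effect and reference control for full effect; nearly all actives have a fitted effect of over 55% in size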
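Galactose (2%) drives FUS expression in yeast precultured in raffinose; seeding density OD 0.005. Test compounds incubated 24hr at 30C and 99% humidity before absorbance at 600 nm was measured.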
aSyn yeast inh: alpha-synuclein toxicity inhibition in yeast; Yeast expressing alpha-synuclein, growth rescue, BacTiter-Glo, 24 h; Potency, µM (series often up to 46.1 µM), inactives show at the highest dose growth rescue (activation), hits mostly activators; 0.14% of 370,000 active; AID 652106; also: % of control where 0% means no effect; nearly all actives have a fitted effect of over 65% in size
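Readout is rescue of growth in alpha-synuclein-expressing yeast, so inhibitors of toxicity appear as activators. Growth after 24 hr at 30 deg C in galactose medium is quantified by luminescence.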
An asterisk follows results filed as active; i = inactive; ? = inconclusive; · = not tested or not shown. Calls follow the shape of the dose curve; as a rule, active = well fitted curve in the direction sought with a large enough effect; inconclusive = small, poorly fitted or top-dose-only effect, or another doubt; inactive = no such curve, though single readings can be large; an effect the other way counts as inactive or inconclusive. Potency is read from the fitted curve at half-maximal effect.

SMILES	Abeta yeast res	Mito fusion yeast	TDP43 rescue	FUS suppressor	aSyn yeast inh
COc1cccc(C(=O)CN2CCN(S(=O)(=O)c3ccc(Cl)cc3)CC2)c1	i	·	-5%	i	·
CCN(CC)c1sc(S(=O)(=O)c2ccccc2)nc1S(=O)(=O)c1ccc(C)cc1	i	·	9%	i	·
COc1ccc(CCNC(=O)c2ccc3c(c2)N(Cc2cccc(C)c2)C(=O)c2ccccc2S3(=O)=O)cc1OC	i	·	-1%	?	·
Cc1ccccc1CN1C(=O)c2ccccc2Sc2ccc(C(=O)NC(C)c3ccccc3)cc21 (stereo not drawn)	i	·	9%	i	·
CCCC1CCC2(CC1)CCC2OC(=S)Nc1ccccc1 (stereo not drawn)	·	·	·	i	·
Clc1ccc(OCc2nc(-c3ccncc3)no2)c(Cl)c1	i	20%	?	i	10%
O=C(Nc1cc(Cl)ccc1-n1cncn1)c1ccc([N+](=O)[O-])o1	i	13%	14µM*	i	-28%
CCOc1ccc(NC(=O)c2c(NCc3cccnc3)sc3c2CCC(C)C3)cc1 (stereo not drawn)	i	·	20%	?	·
c1ccc(Cn2c(SCc3nc4ccccc4s3)nnc2-c2ccco2)cc1	i	7%	14µM*	?	4%
C=CCC[C@@H](CCCCC)OC(=O)/C=C/[C@H](O)[C@@H](O)C[C@H](O)CC=C	i	·	28%	?	20µM*
CCn1c2ccccc2c2nc3ccccc3nc21	i	-3%	10µM*	i	-5%
O=C(O)CCc1ccc(-c2cccs2)o1	i	-1%	?	i	14µM*
CC(=O)N1c2ccc(S(=O)(=O)N3CCC(C(=O)Nc4cccc(Cl)c4C)CC3)cc2CC1C (stereo not drawn)	i	·	6%	i	·
COc1ccccc1Cc1c(-c2ccc(OC)c(OC)c2)nc2c(C)cc(Br)cn12	i	·	18µM*	?	1%
COc1ccc(-c2noc(-c3ccc(N4CCCCC4C)c([N+](=O)[O-])c3)n2)cc1OC (stereo not drawn)	i	·	16%	i	·
O=CNC1CCCc2c1[nH]c1ccc(Cl)cc21 (stereo not drawn)	i	-13%	14µM*	·	16%
C[C@@H](NC(=O)c1nc[nH]c1C(=O)N[C@@H](Cc1ccccc1)C(=O)OC(C)(C)C)c1ccccc1	i	9%	-18%	20µM*	1%
O=c1cc(-c2ccccc2)n(S(=O)(=O)c2ccccc2)o1	i	-1%	?	i	?
CCCCOC(=O)/C=C/c1ccc(OC(=O)OC)c(OC(=O)OC)c1	i	-5%	14µM*	i	-41%
Cc1cc(NC(=O)CCCn2c(C)c3cnn(-c4ccccc4)c(=O)c3c2C)ccc1Br	i	·	29%	?	·
Clc1ccc(/C=C/c2ccc3ccccc3n2)c(Cl)c1	·	·	·	·	3%
Cc1csc(NC(=O)c2cc(-c3ccccc3)nc3ccccc23)n1	i	?	18µM*	·	2%
Cn1cccc1CNC(=O)Nc1ccc(Cl)cc1	i	-3%	-6%	?	-13%
CC1Cc2ccccc2N1c1ncnc2nc[nH]c12 (stereo not drawn)	i	14%	20µM*	i	-10%
COCCCNC(=O)C[C@H]1C[C@@]2(C(=O)OC)C(=C[C@H](C(C)C)O[C@@H]2C2CC2)N(Cc2ccc(Cl)cc2Cl)C1=O	·	·	·	28µM*	·
SMILES	Abeta yeast res	Mito fusion yeast	TDP43 rescue	FUS suppressor	aSyn yeast inh
COc1ccc(-c2nc3c(C)cc(Br)cn3c2Cc2cccc(Cl)c2)cc1OC	i	·	32µM*	?	5%
CC1CCc2onc(C(=O)NCc3ccco3)c2C1 (stereo not drawn)	i	-1%	25µM*	i	0%
CN(C(=O)Nc1ccc(Cl)c(Cl)c1)c1ccccc1C(=O)O	i	18µM*	?	i	-31%
CC1(C(=O)NCc2ccc(C(F)(F)F)cc2)CCN1Cc1ccc(-c2ccccc2)o1 (stereo not drawn)	i	·	19%	?	16µM*
Cc1cccc(OCCCN2C(=O)C(=O)c3cc(C)ccc32)c1	i	-5%	14µM*	i	0%
O=[N+]([O-])c1ccc2c(c1)/C(=N\O)c1ccccc1-2	i	-4%	-3%	i	0%
Cc1cc(S(=O)(=O)n2ccnc2C(C)C)cc([N+](=O)[O-])c1C	i	·	4%	i	·
CCOC(=O)C1CCN(C(c2cccnc2)c2c(NC(=O)c3ccco3)sc(C)c2C)CC1 (stereo not drawn)	i	-13%	14µM*	·	9%
Cc1cccc(SCC(=O)Nc2ccc3c(c2)OCCO3)c1	i	-1%	11µM*	i	23%
COc1ccc(-c2nc(CCl)cs2)cc1OC	i	1%	7%	i	5%
O=C(c1ccccc1F)N1CCN(c2cccc(C(F)(F)F)c2)CC1	i	0%	?	i	6%
O=[N+]([O-])c1ccc2[nH]c(O)c(N=NC(=S)Nc3cccnc3)c2c1	i	2%	10µM*	i	-8%
O=C(Cn1c(=O)n(Cc2ccc(F)cc2)c(=O)c2sc3ccccc3c21)NCc1ccccc1	i	·	-3%	i	·
CC12CCC(C)(c3nc4ccccc4nc31)C2(C)C	i	-2%	7%	i	-5%
CCOC(=O)C1=CCN(S(=O)(=O)c2ccccc2F)C1c1cccc(C)c1 (stereo not drawn)	i	·	7%	i	3%
COCCNc1nc2cc(-c3ccc(C)cc3)sc2c(=O)n1C	i	·	11µM*	i	0%
COc1ccc(N(CC(=O)Nc2cc(C)on2)S(=O)(=O)c2cc(C)ccc2C)cc1	i	-1%	?	32µM*	15%
O=C(CSc1nnc(CNC(=O)c2ccccc2F)n1-c1ccccc1)Nc1ccccc1F	i	·	1%	i	·
COc1ccc(CN(Cc2ccccc2)C(=O)COC(C)=O)cc1COc1ccc(NC(C)=O)cc1	·	·	·	·	3%
CN1c2ccccc2SC2C(c3ccccc3)=NOC21 (stereo not drawn)	i	·	18µM*	i	9%
CCn1c2ccccc2c2cc(/C=C3/C=Cc4ccccc43)ccc21	·	·	·	·	0%
CCc1ccc2[nH]c(=O)c(CN(Cc3ccccc3OC)Cc3nnnn3Cc3ccco3)cc2c1	i	0%	-11%	i	22%
Cc1cccc(C)c1OCCn1c(C2CC(=O)N(c3cccc(Cl)c3)C2)nc2ccccc21 (stereo not drawn)	i	·	-2%	i	·
CCOc1ccc(C(=O)Nc2cc(-c3nc4ccccc4[nH]3)ccc2C)cc1[N+](=O)[O-]	i	1%	-3%	?	-16%
